Data reported in PubChem BioAssay (NCATS).
Inconclusive results are not listed. The source made the active and inactive calls. Unless noted, the rule behind the calls is not given here.

Assay: qHTS assay for cell viability of the p53RE-bla HCT-116 cell line (AID 743292; active = well fitted cell-killing curve with a large enough effect; note: potency is the fitted concentration of half-maximal effect; nearly all actives have a fitted effect of over 55% in size)
Settings: p53RE-bla HCT-116 viability, ATP luminescence, 16 h; series mostly up to 95 µM
Summary of the method: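 HCT-116 p53RE-bla cells seeded 4,000/well; 5 h at 37 C; compound (DMSO) added; 16 h at 37 C; CellTiter-Glo added, 30 min RT; luminescence read.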

Which Potency does the source give for `CCC[CH2][Sn]([CH2]CCC)([CH2]CCC)[O]C(=O)c1ccccc1` here?
The Potency was 6.31 µM (active).

Which Potency does the source give for `CC[C@H](C)[C@H]1O[C@]2(C=C[C@@H]1C)C[C@@H]1C[C@@H](C/C=C(\C)[C@@H](O[C@H]3C[C@H](OC)[C@@H](O[C@H]4C[C@H](OC)[C@@H](NC)[C@H](C)O4)[C@H](C)O3)[C@@H](C)/C=C/C=C3\CO[C@@H]4[C@H](O)C(C)=C[C@@H](C(=O)O1)[C@]34O)O2` here?
The Potency was 28.2 µM (active).

Which Potency does the source give for `[Cl][Sn]([c]1ccccc1)([c]1ccccc1)[c]1ccccc1` here?
The Potency was 7.94 µM (active).

Assay: qHTS profiling for inhibitors of Plasmodium falciparum (3D7) proliferation (AID 743322);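 note: infected erythrocytes exposed to compound for 72 h before lysis; 100% = DMSO vehicle wells and 0% = 0.29 µM artemisinin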
Settings: P. falciparum 3D7 proliferation; at 28.7 µM (top of the series) unless noted
Summary of the method: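 Parasite DNA was quantified by SYBR Green I fluorescence (ex 485, em 535 nm) after overnight lysis in saponin/Triton buffer at room temperature. Cultures at 0.3% parasitemia and 2.5% hematocrit were first exposed to compound for 72 h at 37 C; signals were normalised to artemisinin (0.29 uM) and vehicle wells.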

With `CCCCN(CCCC)CCC(OC(=O)O[C@@H]1CCC[C@]2(C1)OOC1(O2)C2CC3CC(C2)CC1C3)c1cc2c(Cl)cc(Cl)cc2c2cc(C(F)(F)F)ccc12` (stereo not given in full) as the compound, how does the remaining parasite growth % (stronger effect = lower value) read?
Its remaining parasite growth % (stronger effect = lower value) is -0.394%.

With `CSc1cccc(NC(=O)CC[C@H]2O[C@@H]3O[C@]4(C)CC[C@H]5[C@H](C)CC[C@@H]([C@@H]2C)[C@@]35OO4)c1` as the compound, how does the remaining parasite growth % (stronger effect = lower value) read?
Its remaining parasite growth % (stronger effect = lower value) is -0.517%.

With `CCCCN(CCCC)CCC(OC(=O)O[C@H]1CCC[C@]2(C1)OOC1(O2)C2CC3CC(C2)CC1C3)c1cc2c(Cl)cc(Cl)cc2c2cc(C(F)(F)F)ccc12` (stereo not given in full) as the compound, how does the remaining parasite growth % (stronger effect = lower value) read?
The remaining parasite growth % (stronger effect = lower value) was -0.262%.

For `C[C@@H]1[C@@H](CC(C[C@H]2O[C@@H]3O[C@]4(C)CC[C@@H]5[C@H](C)CC[C@@H]([C@H]2C)[C@@]35OO4)C(=O)NCc2ccc(F)cc2)O[C@@H]2O[C@]3(C)CC[C@H]4[C@H](C)CC[C@@H]1[C@@]24OO3` (stereo not given in full), which remaining parasite growth % (stronger effect = lower value) is on record?
The remaining parasite growth % (stronger effect = lower value) was -0.677%.

Which remaining parasite growth % (stronger effect = lower value) does the source give for `C[C@H]1[C@@H](CCC(=O)Nc2ccc(F)cc2)O[C@@H]2O[C@]3(C)CC[C@@H]4[C@H](C)CC[C@@H]1[C@@]24OO3` here?
Its remaining parasite growth % (stronger effect = lower value) is -0.086%.

For `O=C1C(=O)c2ccccc2C(O)=C1C1CCC2(CC1)OOC1(O2)C2CC3CC(C2)CC1C3` (stereo not given), which remaining parasite growth % (stronger effect = lower value) is on record?
Its remaining parasite growth % (stronger effect = lower value) is 0.339%.

Assay: qHTS profiling for inhibitors of Plasmodium falciparum (DD2) proliferation (AID 743323)
Settings: lower = more inhibition; at 28.7 µM (top of the series) unless noted
Summary of the method: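 P. falciparum Dd2-infected erythrocytes (0.3% parasitemia, 2.5% hematocrit) exposed 72 h at 37 C, 5% CO2. Lysis with SYBR Green, overnight at room temperature, fluorescence 485/535 nm; normalized to 0.29 uM artemisinin and DMSO.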

With `CCCCN(CCCC)CCC(OC(=O)O[C@@H]1CCC[C@]2(C1)OOC1(O2)C2CC3CC(C2)CC1C3)c1cc2c(Cl)cc(Cl)cc2c2cc(C(F)(F)F)ccc12` (stereo not given in full) as the compound, how does the activity, percent of control read?
The activity, percent of control was 0.0994%.

With `CSc1cccc(NC(=O)CC[C@H]2O[C@@H]3O[C@]4(C)CC[C@H]5[C@H](C)CC[C@@H]([C@@H]2C)[C@@]35OO4)c1` as the compound, how does the activity, percent of control read?
The activity, percent of control was 0.0476%.

With `CCCCN(CCCC)CCC(OC(=O)O[C@H]1CCC[C@]2(C1)OOC1(O2)C2CC3CC(C2)CC1C3)c1cc2c(Cl)cc(Cl)cc2c2cc(C(F)(F)F)ccc12` (stereo not given in full) as the compound, how does the activity, percent of control read?
Its activity, percent of control is 0.194%.

For `C[C@@H]1[C@@H](CC(C[C@H]2O[C@@H]3O[C@]4(C)CC[C@@H]5[C@H](C)CC[C@@H]([C@H]2C)[C@@]35OO4)C(=O)NCc2ccc(F)cc2)O[C@@H]2O[C@]3(C)CC[C@H]4[C@H](C)CC[C@@H]1[C@@]24OO3` (stereo not given in full), which activity, percent of control is on record?
Its activity, percent of control is 0.0214%.

With `C[C@H]1[C@@H](CCC(=O)Nc2ccc(F)cc2)O[C@@H]2O[C@]3(C)CC[C@@H]4[C@H](C)CC[C@@H]1[C@@]24OO3` as the compound, how does the activity, percent of control read?
Its activity, percent of control is 0.199%.

For `O=C1C(=O)c2ccccc2C(O)=C1C1CCC2(CC1)OOC1(O2)C2CC3CC(C2)CC1C3` (stereo not given), which activity, percent of control is on record?
The activity, percent of control was -0.0523%.
